Reference: PubChem BioAssay
A number with no mark means an inactive call. How the calls were made is not given here.

These compounds were tested against Pantothenate synthetase (Mycobacterium tuberculosis (strain ATCC 25618 / H37Rv)) (UniProt P9WIL5) (assay: Recombinant Mtb pantothenate synthetase (PanC) inhibitors, coupled enzyme, confirmatory (AID 375;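 further: 0% = full reaction with vehicle and 100% = no enzyme background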)). Conditions: coupled enzyme assay; at 10 µM, hits give high values.
Chain of Pantothenate synthetase (Mycobacterium tuberculosis (strain ATCC 25618 / H37Rv)) (P9WIL5 whole entry, looked up): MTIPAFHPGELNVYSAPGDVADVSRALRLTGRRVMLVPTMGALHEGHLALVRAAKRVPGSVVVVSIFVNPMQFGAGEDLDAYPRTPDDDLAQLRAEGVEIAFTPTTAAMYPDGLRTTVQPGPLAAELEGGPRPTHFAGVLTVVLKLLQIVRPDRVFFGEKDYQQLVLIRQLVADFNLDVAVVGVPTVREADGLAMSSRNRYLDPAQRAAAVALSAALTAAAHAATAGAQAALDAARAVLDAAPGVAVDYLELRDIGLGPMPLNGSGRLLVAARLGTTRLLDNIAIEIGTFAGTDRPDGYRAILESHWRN
In the case of `O=C(NCCc1ccccc1)C1CCCN(S(=O)(=O)c2cccs2)C1` (stereo not given), the inhibition was 9%.
With `Cc1ccccc1OCCN1C(=O)NC2(CCc3ccccc32)C1=O` (stereo not given) the inhibition was 8%.
In the case of `O=C(CN(Cc1ccco1)C(=O)CNS(=O)(=O)c1ccc(Cl)cc1)NCc1ccc(F)cc1`, the inhibition was 3%.
`CC(=O)OCC(=O)[C@H]1CC[C@H]2[C@@H]3CC=C4C[C@@H](O)CC[C@]4(C)[C@H]3CC[C@]12C` showed an inhibition of 1%.
For `CCOC(=O)Cc1c(C)c2c(O)cc(O)cc2oc1=O`, the inhibition was 8%.
In the case of `CSc1c(CC(=O)NCCO)n(C)c2ccccc12`, the inhibition was 0%.
Work on `COc1ccc2c(c1OC)C(=O)OC2CC(=O)c1ccc(O)cc1` (stereo not given) yielded an inhibition of 0%.
`COc1ccc(NC(=O)CSC2=C(C#N)C(c3ccco3)C3=C(CCCC3=O)N2)c(OC)c1` (stereo not given) showed an inhibition of 16%.
`CSCCC(NS(=O)(=O)c1ccc2c(c1)oc(=O)n2C)C(=O)NC1CCCCC1` (stereo not given) showed an inhibition of 0%.
`Cc1ccccc1CN1CCN(CC(=O)NCc2ccccc2)C1=O` showed an inhibition of 2%.
Compound `O=S(=O)(NCc1cn2ccccc2n1)c1cc(F)ccc1F` has an inhibition of 2%.
In the case of `Cc1cc(=O)n2[nH]c(COc3ccccc3)nc2n1`, the inhibition was 6%.
`CN1CCC(=C2c3ccccc3CC(=O)c3sccc32)CC1` gave an inhibition of 2%.
`COC(=O)c1ccnc(/C=N/O)c1` was tested, and the inhibition was 6%.
`O=S(=O)(NCC(c1cccnc1)N1CCN(c2ccccc2)CC1)c1cc(F)ccc1F` (stereo not given) was tested, and the inhibition was 0%.
`COc1ccc(CCNC(=O)C2CC(=O)N(c3ccccc3)C2)cc1OC` (stereo not given) was tested, and the inhibition was 0%.
In the case of `O=C(NCCSc1c[nH]c2ccccc12)c1ccc(Br)o1`, the inhibition was 1%.
In the case of `O=C(CCN1C(=O)c2ccccc2C1=O)NCCN1CCOCC1`, the inhibition was 0%.
With `CC(=O)N1CCc2cc(S(=O)(=O)NCCC(=O)Nc3cc(C)cc(C)c3)ccc21` the inhibition was 2%.
With `CCOC(=O)N1CCN(S(=O)(=O)c2cc(Cl)ccc2Cl)CC1` the inhibition was 3%.
With `Cc1ccc(Cn2c(C)nc3c(c2=O)c2nc4ccccc4nc2n3Cc2ccco2)cc1` the inhibition was 0%.
Compound `CN(C)c1ccc(NC(=O)Nc2cccc(Cl)c2)cc1` has an inhibition of 0%.
In the case of `O=C(O)CCNc1ccc2c(c1)OCCO2`, the inhibition was 0%.
For `Cc1ccccc1NC(=O)NCCCN1CCN(C2CCCCC2)CC1`, the inhibition was 0%.
`CCOc1ccc(N2CC(C(=O)Nc3ccccc3OC)CC2=O)cc1` (stereo not given) gave an inhibition of 0%.
`O=C(CSc1nnc(-c2c[nH]c3ccccc23)o1)N(Cc1ccccc1)c1ccc(F)cc1` was tested, and the inhibition was 0%.
In the case of `Cn1c(=O)n(CC(=O)OCc2ccccc2)c(=O)c2c1nc1n2CCCN1C1CCCCC1`, the inhibition was 0%.
Work on `COc1cc(C(=O)OCC(=O)N(C)Cc2ccccc2)cc(OC)c1OC` yielded an inhibition of 0%.
With `O=S(=O)(c1ccc(OCC(O)CN2CCC(Cc3ccccc3)CC2)cc1)N1CCOCC1` (stereo not given) the inhibition was 1%.
In the case of `COc1ccccc1NC(=O)CSc1nnc(CC(=O)Nc2ccccc2)n1C`, the inhibition was 6%.
In the case of `CC(=O)Nc1c(O)n(C)c2ccccc12`, the inhibition was 2%.
`COc1ccc(C2/C(=C(/O)c3ccccc3)C(=O)C(=O)N2c2ncccn2)cc1OC` (stereo not given) showed an inhibition of 2%.
`c1coc(-c2nnc(-c3cccs3)o2)c1` was tested, and the inhibition was 16%.
`CCC(NC(C)C)C(O)c1ccc(O)c2[nH]c(=O)ccc12` (stereo not given) was tested, and the inhibition was 0%.
`CN1CCN(C(=O)c2ccc3c(=O)n(CCc4ccccc4)c(=S)[nH]c3c2)CC1` showed an inhibition of 0%.
`C/C=C/COC(=O)c1[nH]c2c(c1C)C(=O)CC(c1ccc(N(C)C)cc1)C2` (stereo not given) gave an inhibition of 1%.
`CN(CC(=O)Nc1ccccc1Cl)C(=O)COC(=O)CNC(=O)c1ccc(Br)o1` gave an inhibition of 0%.
Compound `CC1=C(C(=O)NC2CCC(C)CC2)C2(CCC(C)CC2)OC1=O` (stereo not given) has an inhibition of 2%.
With `Cc1ccc(NC(=O)CSc2nnc(CCCCCNC(=O)OC(C)(C)C)o2)c(C)c1` the inhibition was 6%.
`O=C(NCc1cccs1)c1cc2c(s1)-c1ccccc1OC2` was tested, and the inhibition was 0%.
